# TrxR1 substrate = qHTS Assay for Substrates of Mammalian Selenoprotein Thioredoxin Reductase 1 (TrxR1): qHTS; Potency, µM (highest dose often 114 µM), inactives show at the top dose activity change, negative = substrate turnover; AID 588456, 2011; purified TrxR1 substrate turnover, NADPH consumption readout; 390,000 tested, 0.01% active; note: potency is the fitted concentration of half-maximal effect; % is set by controls: 0 for no effect and ±100 for the full control effect; nearly all actives have a fitted effect of over 50% in size
# Target sequence (O89049 whole entry, looked up): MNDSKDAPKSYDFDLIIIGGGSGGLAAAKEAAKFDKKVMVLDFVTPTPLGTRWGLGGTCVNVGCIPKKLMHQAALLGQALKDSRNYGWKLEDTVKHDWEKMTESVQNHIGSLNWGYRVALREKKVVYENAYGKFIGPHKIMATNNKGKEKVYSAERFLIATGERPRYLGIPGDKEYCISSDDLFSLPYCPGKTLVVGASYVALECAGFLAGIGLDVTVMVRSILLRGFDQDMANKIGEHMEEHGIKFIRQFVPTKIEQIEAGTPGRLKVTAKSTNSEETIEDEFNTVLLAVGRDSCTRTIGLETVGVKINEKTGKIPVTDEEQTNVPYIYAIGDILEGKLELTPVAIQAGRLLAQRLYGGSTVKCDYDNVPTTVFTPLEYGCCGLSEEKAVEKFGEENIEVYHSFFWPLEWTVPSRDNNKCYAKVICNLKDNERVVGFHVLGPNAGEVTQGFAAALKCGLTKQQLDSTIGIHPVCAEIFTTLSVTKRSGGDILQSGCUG
#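 Rat TrxR1, dispensed at 90 nM, was prereduced with 400 uM NADPH (final) for 5 min at ~22 deg C, then incubated with compound 15 min before 400 uM selenite. A first-read NADPH fluorescence drop versus no-compound background flagged substrates.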
# N370S GC mod = qHTS Assay for Inhibitors and Activators of N370S glucocerebrosidase as a Potential Chaperone Treatment of Gaucher Disease; Lysosomal acid glucosylceramidase (Homo sapiens), P04062; N370S GC spleen homogenate, 4MU-glucoside fluorescence; Potency, µM (top dose mostly 59.4 µM), for inactives: at the top dose activity change, negative = inhibition, hits mostly inhibitors; 330,000 tested, 0.092% active; AID 2101, 2009;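 note: potency is the fitted concentration of half-maximal effect; 0% = full enzyme activity and -100% = no enzyme basal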
# Pin1 inhibitor = qHTS Assay to Find Inhibitors of Pin1; Peptidyl-prolyl cis-trans isomerase NIMA-interacting 1 (Homo sapiens), Q13526; Pin1 FP peptide displacement, HiFluor488, 10 min; Potency, µM (series often up to 115 µM), without a hit: at the highest dose activity, negative = inhibition, usual class: inhibitors; 390,000 tested, 0.009% active; AID 504891, 2011; active = well fitted inhibition curve with a large enough effect in the polarisation, with a control signal flat, not every such curve was filed as active; inconclusive = small, poorly fitted or top-dose-only effect, or effect the other way, or a change in a side signal; inactive = no such curve, though single readings can be large or run the other way; the % refers to the polarisation; note: potency is the fitted concentration of half-maximal effect; % is set by controls: 0 for no effect and ±100 for the full control effect
# Target sequence (Q13526 whole entry, looked up): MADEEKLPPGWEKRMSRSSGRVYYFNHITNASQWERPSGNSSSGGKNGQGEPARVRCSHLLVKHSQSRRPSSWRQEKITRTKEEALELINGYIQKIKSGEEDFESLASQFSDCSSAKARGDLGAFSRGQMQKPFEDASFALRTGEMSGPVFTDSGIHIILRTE
# TrxR1 inh = qHTS Assay for Inhibitors of Mammalian Selenoprotein Thioredoxin Reductase 1 (TrxR1): qHTS; recombinant rTrxR1, NADPH fluorescence consumption, selenite substrate; Potency, µM (highest dose often 114 µM), without a hit: at the top dose activity change, negative = inhibition, most hits filed as inhibitors; 390,000 tested, 1% active; note: potency is the fitted concentration of half-maximal effect; % is set by controls: 0 for no effect and ±100 for the full control effect; nearly all actives have a fitted effect of over 65% in size
#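 Rat TrxR1 (90 nM in the dispensed reagent) was pre-reduced with 400 uM NADPH for 5 min at room temperature, then incubated with compound for 15 min. After 400 uM selenite was added, NADPH fluorescence (Ex 340/Em 450 nm) was followed for 8 min.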
# A-T KAP1 phos = qHTS Assay for Identifying a Potential Treatment of Ataxia-Telangiectasia; F2112 A-T fibroblasts, KAP-1 phosphorylation AlphaLISA; neocarzinostatin DNA damage 30 min before lysis; 320,000 tested, 0.19% active; AID 485349, 2010; Potency, µM (series often up to 57.5 µM), for the others: at the top dose activation, most hits filed as activators; note: potency is the fitted concentration of half-maximal effect; % of control where 0% means no effect; nearly all actives have a fitted effect of over 45% in size
#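 hTERT-immortalized A-T patient fibroblasts (F2112), 500 cells/well in OPTI-MEM, 1% FBS, got compounds for 60 min, then NCS for 30 min at 37C. Lysates were then assayed for phospho-KAP-1 by AlphaLISA (anti-pKAP1 donor, anti-KAP1 acceptor beads), 6 hr at 25C.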
# pAkt inh = HTS Assay for Inhibitors of Akt Phophorylation: Primary Screen; Neuro2A IGF-stimulated pAkt S473 HTRF, 20 min; active compounds read low; activity change, % for hits at 50 µM; 360,000 tested, 0.32% active; in the data active = activity change below about -80%; inconclusive = mostly about -51% to -80%; note: % is set by controls: 0 for no effect and ±100 for the full control effect
#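 Single-point screen (50 µM final compound) in Neuro2A cells stimulated 20 min with 6 nM IGF at 37 deg C. After lysis, Ser473-phosphorylated Akt read by HTRF (ex 330 nm, em 615/665 nm) as the 665/615 ratio.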
# * = called active by the depositor; i = inactive; ? = inconclusive; . = not tested or not shown; [ ] = dose if it differs, or a comment. The list is not random: actives were taken first. Their share in the collection is about 1.4%. Unless noted, calls come from the whole dose curve; as a rule, active = well fitted curve in the direction sought with a large enough effect; inconclusive = small, poorly fitted or top-dose-only effect, or another doubt; inactive = no such curve, though single readings can be large; an effect the other way counts as inactive or inconclusive.
SMILES,TrxR1 substrate,N370S GC mod,Pin1 inhibitor,TrxR1 inh,A-T KAP1 phos,pAkt inh
C#CCOCCOCCOCCNc1nc(N2CCN(C(=O)[C@H](CCC(=O)O)n3cc(C(N)CO)nn3)CC2)nc(N2CCN(C(=O)[C@H](CCC(=O)O)n3cc(C(N)CC(C)C)nn3)CC2)n1 (stereo not given in full),.,8.7%,.,.,17.8µM*,.
O=C(CSc1nnc(SCc2ccccc2)s1)N/N=C/C=C\c1ccco1,-1.5%,-4.0%,?,44.7µM*,-0.9%,i
CCc1ccc(NC(=O)CC2C(=O)OCCN2CC)cc1 (stereo not given),9.9%[11.4 µM],.,9.4%,6.31µM*,.,.
O=c1c2ccccc2nc2sc(Nc3cccc(N4CCNCC4)c3)nn12,.,.,21.4%,.,.,.
Cc1cccc(NC(=O)CSc2ccc(-c3ccco3)nn2)c1C,-5.7%,20.0%,?,12.6µM*,-0.1%,i
COCCCNc1oc(/C=C/c2ccccc2)nc1C#N,753.1%[57.1 µM],?,0.9%,1.3%[57.1 µM],15.8µM*,i
CCCCCCCCCCCCCCCC[n+]1ccc(CC(O)c2c(C)[nH]c3ccccc23)c2ccccc21 (stereo not given),3.9%,.,.,-9.7%,.,.
N#Cc1nc(Nc2cc(F)cc(F)c2)nc(NC2CCCC2)n1,.,.,10.2%,.,.,.
COc1ccc(C2Nc3ccccc3C(=O)N2c2ccccc2F)cc1COc1ccc(NC(C)=O)cc1 (stereo not given),47.2%,.,-0.3%,22.5%,.,.
Cc1ccc(Nc2ccc(C(N)=O)cc2[N+](=O)[O-])cc1C,-3.6%,13.1%,-1.7%,15.6%,25.1µM*,i
CC(=O)Oc1ccc2nonc2c1OC(C)=O,20µM*,.,.,?,.,.
O=S1(=O)N=C(Oc2ccccc2Br)c2ccccc21,.,.,-8.4%,.,.,.
c1ccc(-c2nc(NCc3cccs3)c3ccccc3n2)cc1,-4.4%,?,4.6%,-1.9%,10.3%,i
O=C(NC(=S)Nc1nc(-c2cccc([N+](=O)[O-])c2)cs1)c1ccccc1Cl,2.1%[57.1 µM],4.8%,15.9%,13.2%[57.1 µM],-4.0%,i
O=C(O)c1ccc(Nc2c3ccccc3nc3ccccc23)cc1,113.1%[57.1 µM],?,-0.1%,15.0%[57.1 µM],28.2µM*,i
COc1ccc(C(C)=O)cc1CN(C)C,3.4%,-4.5%,3.4%,8.91µM*,.,i
CCOC(=O)NC1(NCC(C)C)Oc2ccccc2O1,5.5%[57.1 µM],.,-14.1%,?,2.5%,i
Cc1cccc(-n2c(SCC(=O)N3CCCC3)nc3n[nH]c(C)c3c2=N)c1,5.5%,3.6%,-10.2%,13.1%,-5.2%,-103.7%*
O=C(CSc1nc2ccccc2o1)Nc1ccc(N2CCOCC2)cc1,4.6%,-6.7%,-0.5%,29.1%,8.0%,-93.8%*
CC1CCc2c(sc(NC(=O)c3cccs3)c2C(=O)O)C1 (stereo not given),-9.3%,-9.5%,1.3%,-0.8%,26.7%,i
O=C(CCl)N1c2ccccc2SCC1c1ccccc1 (stereo not given),7.4%,-1.7%,-11.5%,1.26µM*,32.3%,i
Cc1cc(C)n(C(C)CC(=O)Nc2ccc(Cl)cc2C)n1 (stereo not given),-3.7%[57.1 µM],.,0.7%,4.6%[57.1 µM],.,.
CCOC(=O)c1ccc(NC(=O)/C=C/c2cccs2)cc1,79.4µM*,17.8%,-0.7%,-35.1%,-6.0%,i
COc1ccc(N2CCN(c3ncnc4scc(-c5ccc(F)cc5)c34)CC2)cc1,-3.2%,-5.2%,20.1%,4.3%,3.4%,i
O=C(Nc1ccccc1F)c1nc(S(=O)(=O)Cc2ccccc2F)ncc1Cl,10.3%,.,-0.1%,1.58µM*,.,.
SMILES,TrxR1 substrate,N370S GC mod,Pin1 inhibitor,TrxR1 inh,A-T KAP1 phos,pAkt inh
Cc1ccc(C(=O)Nc2cccc(O)c2)cc1S(=O)(=O)N1CCCCCC1,-1.5%,-0.5%,?,15.1%,-3.3%,i
COc1cccc(C2c3c(ncn(-c4ccccc4C#N)c3=N)Oc3ccc4ccccc4c32)c1 (stereo not given),.,.,5.2%,.,.,.
O=C(Cc1ccc(S(=O)(=O)N2CCOCC2)s1)Nc1cc(C(F)(F)F)ccc1N1CCCC1,-5.7%[57.1 µM],5.1%,9.0%,-5.6%[57.1 µM],-12.0%,i
CCOC(=O)c1c(C)oc2c1c(C(c1cccnc1)N1CCOCC1)c(O)c1ccccc12 (stereo not given),-12.7%,5.0%,-0.3%,11.2µM*,?,i
O=c1[nH][nH]c2c(N=Cc3ccccc3O)ccc(F)c12,5.9%,0.6%,?,3.16µM*,3.3%,i
COc1ccc(CCNC(=O)Cn2cc(C(=O)c3ccc(Cl)cc3)c(=O)c3ccc(C)nc32)cc1OC,0.5%,.,?,14.8%,.,.
O=C(CN1CCSc2ccccc21)N1CCCCC1,4.8%[57.1 µM],.,2.0%,20.2%[57.1 µM],.,.
O=C(CCS(=O)(=O)c1ccc(Br)s1)NCc1cccs1,10.7%[57.1 µM],-27.2%,-1.3%,9.6%[57.1 µM],-0.9%,-82.0%*
CCS(=O)(=O)c1ncc(Cl)c(C(=O)Nc2ccc(S(=O)(=O)N(C)c3ccccc3)cc2)n1,1.6%,2.4%,47.9%,2.82µM*,-9.7%,i
CCCn1nc(NC(=O)c2ccco2)c2cc3ccc(C)cc3nc21,37.3%,5.5%,?,7.2%,25.5%,i
COc1ccc(NC(=O)c2nc(S(=O)(=O)Cc3cccc(C)c3)ncc2Cl)c(OC)c1,2.5%,0.0%,-3.8%,13.1%,-5.6%,i
C=CCc1c(C)nc(-c2ccccc2)nc1N/N=C/c1ccccc1,-10.6%,15.8µM*,-3.4%,21.8%,2.9%,i
O=C(O)C1CCCCN1c1ccccc1[N+](=O)[O-] (stereo not given),.,.,.,.,.,i
CCOc1ccc2nc(Nc3nc(CSc4nnnn4-c4ccccc4)cc(=O)[nH]3)nc(C)c2c1,-6.2%,-8.8%,5.4%,-3.5%,-2.3%,i
CCOC(=O)c1cnn(-c2cc(C)c3ccccc3n2)c1N,-4.0%,-2.6%,1.4%,-3.3%,5.0%,-132.7%*
O=C(c1cc2ccccc2oc1=O)N1CCN(Cc2ccc3c(c2)OCO3)CC1,9.5%,6.8%,-3.5%,6.7%,-5.1%,i
O=S(=O)(c1ccc2c(c1)OCCO2)N1CCN(S(=O)(=O)c2ccccc2OC(F)(F)F)CC1,.,.,16.1%,.,.,.

# High-throughput results from PubChem BioAssay.
